Test results taken from the supplement of paper PMC3484114.
± gives the standard deviation.

tested on: OVCAR-3-derived ovarian cancer stem-like cells (spheroids); assay: cell growth relative to untreated control; higher = more growth (less inhibition); conditions: 2.29 µM; 96 h
Method in brief: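 Percent growth was calculated against untreated wells once blanks were subtracted and Grubbs outliers removed. The cells were OVCAR-3 spheroid-derived stem-like cells, trypsinized and plated at 50,000 cells/mL in stem cell medium on ultra-low attachment 96-well plates for a 24 h preincubation. They were then exposed to compounds at 2.29 uM for 96 h at 37°C, 5% CO2, in 4 replicate wells, and viability was measured by TOX8 resazurin fluorescence (ex 560/em 590 nm) after 4 h.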

SMILES | cell growth [%]
C=C1C(=O)O[C@@H]2/C=C(/C)C(=O)C[C@H]3OC(C)(C)O[C@]3(C)C[C@@H](OC(=O)/C(C)=C\C)[C@@H]12 | 90.5 ± 31
COc1cc2c(c(OC)c1OC)-c1ccc(OC)c(=O)cc1[C@@H](NC(=O)c1ccccc1)CC2 | 30.8 ± 5.6
CC(=O)Oc1ccc(C(c2ccc(OC(C)=O)cc2)c2ccccn2)cc1 | 20.8 ± 5.2
O=[N+]([O-])c1ccc(-c2cn(-c3ccc(Cl)cc3)cn2)cc1 | 106 ± 23
CN(C)CCNC(=O)c1cccc2[nH]c(-c3ccncc3)nc12 | 96.5 ± 22
CS(=O)(=O)OCCCCOS(C)(=O)=O | 121 ± 16
CC(CN(C)C)C(=O)c1ccccc1C(=O)O (configuration not stated) | 92.7 ± 31
Cc1c(C(=O)C/C(=N/NC(=O)CC#N)C(N)=O)[n+](=O)c2ccccc2n1[O-] | 51.9 ± 10
O=C1C=C(Nc2ccccc2C(=O)CC(=O)C(=O)Nc2ccc(Cl)cc2)c2ccccc2C1=O | 49.4 ± 15
CN(C)c1ccc(/C=C2\CCc3ccccc3C2=O)cc1Br | 91.4 ± 12
O=C1C(CN2CCCCC2)CCCC1CN1CCCCC1 (configuration not stated) | 62.5 ± 28
CC(=O)OC[C@H]1O[C@@H](NC(=O)N(CCCl)N=O)[C@H](OC(C)=O)[C@@H](OC(C)=O)[C@@H]1OC(C)=O | 115 ± 15
CN(C)c1ccc(/C=C2/C=Cc3ccccc32)cc1 | 101 ± 8.1
COC(=O)c1c[nH]c2c1-c1cc(C(=O)OCc3ccccc3)n(S(=O)(=O)c3ccc(C)cc3)c1C(=O)C2=O | 20.9 ± 3.5
COc1ccc(C2c3cc4c(c(OC)c3CC3OCC(=O)C32)OCO4)cc1OC (configuration not stated) | 41.3 ± 11
CN(C)c1nc(=NCc2ccco2)ss1 | 93.7 ± 7
CN(C)c1ccc(C=c2c3ccccc3n3c2cc(-c2ccc(Cl)cc2)[n+]3C)cc1 | 39.7 ± 12
COc1ccc(N=C2C(=Nc3ccc(OC)cc3)N(c3ccc(N(C)C)cc3)C(=S)N2c2ccc(OC)cc2)cc1 | 72.3 ± 12
Nc1nc(N)c2ncn(-c3ccccc3)c2n1 | 162 ± 19
COc1cc2oc3cc(=O)cc4oc(-c5ccccc5)cc(c2c2c1CCC(c1ccccc1)O2)c43 (configuration not stated) | 150 ± 80
CC1=CC(=C(c2ccc(N)cc2)c2ccc(N)cc2)C=CC1=N | 50.4 ± 6.5
O=C(CC1(O)C(=O)Nc2c(Cl)ccc(Cl)c21)c1ccc(Cl)cc1 (configuration not stated) | 142 ± 53
[O-][S+]1c2ccccc2N=C(c2cccc3ccccc23)CC1c1cccc2ccccc12 (configuration not stated) | 84.1 ± 16
CC(C)(C)N(Cc1ccc2c(c1)OCO2)C(=O)/C=C\[S+]([O-])c1ccccc1 (configuration not stated) | 41.6 ± 10
CSC1SC[C@H]2C(=O)N(C)[C@@H](C(C)C)C(=O)OC[C@@H](NC(=O)c3cnc4ccccc4n3)C(=O)N[C@@H](C)C(=O)N(C)[C@@H]1C(=O)N(C)[C@@H](C(C)C)C(=O)OC[C@@H](NC(=O)c1cnc3ccccc3n1)C(=O)N[C@@H](C)C(=O)N2C (some centres not stated) | 19.7 ± 3.8
N#CC(=S)Nc1ccc(F)cc1 | 104 ± 19
NC1(CCNC(=O)c2ccccc2)CCN(C(=O)c2ccccc2)CC1 | 118 ± 19
